Screening data as filed in PubChem.
Shown are actives, neighbours in structure and some others; about 2.5% of the full set was active somewhere.
MRP reversal = compounds reversing MRP-mediated drug resistance; 85,000 tested, 0.04% active; differential viability (reversal), % at 10 µM; H69AR cells + 2 uM doxorubicin, CellTiter-Glo, 72 h;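 active = viability drop by adding the cancer drug above about 55%, with treated viability meeting a 40% cutoff, limit read from the data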;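 note: larger differential means the compound sensitizes cells more to doxorubicin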
MRP1 act = activates MRP-1; 140,000 tested, 0.61% active; H69AR cells + doxorubicin, viability rescue, CellTiter-Glo; viability increase, % at 10 µM;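 active = viability gain under doxorubicin at or above a set limit, the compound median plus 3 SD, cut at about 4.7% in these data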;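 note: MRP-1 overexpressing cells given doxorubicin 25 µM after compound pretreatment; 18-22 h compound pretreatment then 72 h with doxorubicin before readout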
Measles CPE = protection of cells from measles virus; 140,000 tested, 1.5% active; protection (pct of control), % at 4 µM; Measles virus-infected cells, CPE protection, absorbance; in the data active = protection mostly above about 24%, no sharp cut-off; inactive = mostly below about 26%
sEH inh = blocks human soluble epoxide hydrolase activity. P34913. recombinant human sEH enzymatic activity assay. inhibition, % at 2 µM. 91,000 tested, 0.34% active; in the data active = inhibition above about 80%
Target sequence (P34913 whole entry, looked up): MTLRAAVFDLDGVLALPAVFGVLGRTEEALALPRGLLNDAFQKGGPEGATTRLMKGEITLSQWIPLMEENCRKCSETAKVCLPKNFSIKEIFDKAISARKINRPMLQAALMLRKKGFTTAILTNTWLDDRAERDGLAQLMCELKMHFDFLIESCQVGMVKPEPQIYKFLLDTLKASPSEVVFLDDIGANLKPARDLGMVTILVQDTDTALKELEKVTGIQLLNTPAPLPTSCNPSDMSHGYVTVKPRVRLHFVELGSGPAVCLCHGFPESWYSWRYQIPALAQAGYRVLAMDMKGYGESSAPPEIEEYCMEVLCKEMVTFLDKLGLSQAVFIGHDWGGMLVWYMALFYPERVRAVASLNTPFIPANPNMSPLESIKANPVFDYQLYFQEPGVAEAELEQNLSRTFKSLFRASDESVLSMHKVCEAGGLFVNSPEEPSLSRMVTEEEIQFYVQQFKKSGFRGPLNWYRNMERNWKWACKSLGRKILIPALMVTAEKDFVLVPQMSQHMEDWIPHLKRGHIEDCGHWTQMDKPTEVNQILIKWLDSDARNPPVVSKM
sEH act = soluble epoxide hydrolase (human) activation; P34913; purified human sEH enzymatic activity, activator screen; activation, % at 2 µM; 91,000 tested, 0.04% active; AID 717; in the data active = activation above about 37%
sdo1 growth = sdo1-depleted yeast growth rescue; S. cerevisiae sdo1-depleted JHY4D growth rescue, OD600 30 h; stronger effect = higher value; pdr5 snq2 efflux-pump mutant strain; z-score at 10 µM; 140,000 tested, 0.21% active; AID 817;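 active = z-score above 3 at both the 24 hr and the 30 hr optical density reads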
Large screens that a line does not name were inactive.

Cc1cc(=O)oc2cc(OCC(=O)Nc3cccc(S(=O)(=O)N(C)C)c3)ccc12	none (no result: MRP reversal, sEH inh, sEH act)
Oc1ccccc1/C=N/Nc1cc(N2CCCC2)nc(N2CCCC2)n1	none (no result: MRP reversal, sEH inh, sEH act)
O=C(CCc1ccccc1)N/N=C/c1cc(Br)ccc1O	MRP1 act 6.4 (no result: MRP reversal, sEH inh, sEH act)
Cc1cccc2cc(CN(Cc3ccco3)S(=O)(=O)c3ccc4c(c3)OCCO4)c(=O)[nH]c12	MRP1 act 11.2
O=C(COc1ccccc1)NC1CCCc2ccccc21 (stereo not given)	none (no result: MRP reversal, sEH inh, sEH act)
COc1cc(S(=O)(=O)NC(C)C)ccc1Cl	Measles CPE 32.7
COc1ccc(C(=O)c2ccc(N3CCN(C(=O)c4ccc(F)cc4)CC3)c(F)c2)cc1Br	Measles CPE 56
CC1CCC(NC(=O)C2c3ccccc3C(=O)N2Cc2cccs2)CC1 (stereo not given)	none (no result: MRP reversal, sEH inh, sEH act)
COc1cc(NC(=O)c2ccc(COCC(F)(F)F)cc2)cc(OC)c1OC	Measles CPE 30 (no result: MRP reversal)
CCC1(C)Cc2c(sc3nnn(CC(=O)Nc4ccc(C)cc4)c(=O)c23)CO1 (stereo not given)	MRP1 act 9.7 (no result: MRP reversal)
c1ccc2c(c1)CCN(c1nc(CN3CCOCC3)nc3sc4c(c13)CCCC4)C2	none (no result: MRP reversal, sEH inh, sEH act)
Oc1ccccc1C=NCC(O)c1ccccc1 (stereo not given)	none (no result: MRP reversal, sEH inh, sEH act)
Cc1ccc2[nH]c(=O)c(C(c3nnnn3C3CCCC3)N3CCCc4ccccc43)cc2c1 (stereo not given)	MRP1 act 18.6
Fc1c(F)c(F)c(N=Cc2ccc3ncccc3c2)c(F)c1F	none (no result: MRP reversal, sEH inh, sEH act)
Cc1cnc(NC(=O)COc2cccc3c2OC(C)(C)C3)s1	Measles CPE 65.4
Cc1onc(-c2ccccc2)c1C(=O)OCC(=O)Nc1ccc2c(c1)OCO2	none
CCCc1oc(C(=O)O)cc1CN1CCOCC1	Measles CPE 34 (no result: MRP reversal)
CCOc1ccc2c(c1)c(N=O)c(O)n2C	MRP1 act 6.0 (no result: MRP reversal, sEH inh, sEH act)
CCN=c1scc(C)n1/N=C/c1ccc(O)c(O)c1O	MRP1 act 6.2 (no result: MRP reversal)
O=C(Nc1ccc(OC(F)F)cc1)Nc1cccc(C(F)(F)F)c1	sEH inh 86
O=C(Nc1nnc(COc2ccccc2)s1)c1ccco1	Measles CPE 44.7
COCCNC(=O)c1ccc2c(c1)nc(C)n2-c1cc(OC)c(OC)c(OC)c1	none
COC(=O)[C@H](C)NC(=O)Nc1cccc(C(F)(F)F)c1	none
CCOc1ccc(OCc2ccc(C(=O)NCC3CCCO3)o2)cc1 (stereo not given)	none
O=S(=O)(Nc1nc(CN2CCOCC2)nc2sc3c(c12)CCCC3)c1cc(F)ccc1F	none
Cc1ccc(S(=O)(=O)N2CCCC(C(=O)NCCC3=CCCCC3)C2)cc1 (stereo not given)	sEH inh 82.2
CCOc1ccccc1CNC(=O)c1cc2occc2n1C	none (no result: sEH inh, sEH act)
CCCOc1ccc(C(=O)Nc2ccc(N3CCN(C(C)=O)CC3)cc2)cc1	MRP1 act 6.0 (no result: MRP reversal)
Clc1cnc(N/N=C/c2cccs2)c(Cl)c1	MRP reversal 81
CCOC(=O)c1c(CSC(=N)N)n(-c2ccc(C)cc2)c2cc(Br)c(OC(C)=O)cc12	MRP1 act 9.5 (no result: MRP reversal)
O=c1[nH]c(C2CCCN(S(=O)(=O)c3ccccc3)C2)nc2c1nnn2Cc1ccccc1 (stereo not given)	MRP1 act 5.3
Cc1ccc(Nc2nnc(SCC(=O)Nc3cccc(S(=O)(=O)NC4=NCCCCC4)c3)s2)cc1	none (no result: MRP reversal, sEH inh, sEH act)
Cc1ccc(N(C)S(=O)(=O)c2cccc(C(=O)Oc3ccc4c(C)cc(=O)oc4c3)c2)cc1	MRP1 act 4.8 (no result: MRP reversal, sEH inh, sEH act)
CCn1c(SCc2ccc(Cl)cc2)nc2nc3c(cc2c1=O)CCCC3	MRP1 act 5.4 (no result: MRP reversal, sEH inh, sEH act)
CC(C)(CNC(=O)/C=C/c1ccc(F)cc1)CNC(=O)/C=C/c1ccc(F)cc1	MRP1 act 5.9 (no result: MRP reversal, sEH inh, sEH act)
C/C(=N\NC(=O)c1[nH]c2c([N+](=O)[O-])cc(C)cc2c1-c1ccccc1)c1cccnc1	none
CCOC(=O)c1cnc2c(-c3ccccc3)cnn2c1N	none (no result: MRP reversal)
CCOC(=O)c1cc2c(ccn2C)n1CC(=O)N(Cc1ccccc1)c1ccc(F)cc1	none (no result: MRP reversal, sEH inh, sEH act)
CCOC(=O)Cc1nnc(NC(=O)COc2ccc(C)cc2)s1	none
C=CCc1c(C)nc(-c2ccccc2)nc1N/N=C(\C)c1ccc(N)cc1	MRP1 act 5.7 (no result: MRP reversal, sEH inh, sEH act)
NNc1nc(-c2ccccc2Cl)nc2sc3c(c12)CCCC3	none (no result: MRP reversal, sEH inh, sEH act)
COc1ccc(N2C(=O)CC(N3CCC(O)(c4cccc(C(F)(F)F)c4)CC3)C2=O)cc1 (stereo not given)	MRP1 act 6.5 (no result: MRP reversal)
